# Screening results: PubChem, National Center for Advancing Translational Sciences (NCATS)
# The list is not random: actives were taken first. Their share in the collection is about 3.3%.
# BRCT PPI green = blocks human BRCA1 BRCT binding to phosphopeptide, green readout. 75,000 tested, 0.05% active. BRCA1 BRCT-phosphopeptide binding, green fluorescence polarization. Potency, µM (highest dose often 76.9 µM), for inactives: top-dose activity change, negative = inhibition, most hits filed as inhibitors. P38398. AID 875;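 further: potency means the concentration at half of the fitted maximal effect; plate controls were peptide without protein for full effect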
# Target sequence (P38398 whole entry, looked up): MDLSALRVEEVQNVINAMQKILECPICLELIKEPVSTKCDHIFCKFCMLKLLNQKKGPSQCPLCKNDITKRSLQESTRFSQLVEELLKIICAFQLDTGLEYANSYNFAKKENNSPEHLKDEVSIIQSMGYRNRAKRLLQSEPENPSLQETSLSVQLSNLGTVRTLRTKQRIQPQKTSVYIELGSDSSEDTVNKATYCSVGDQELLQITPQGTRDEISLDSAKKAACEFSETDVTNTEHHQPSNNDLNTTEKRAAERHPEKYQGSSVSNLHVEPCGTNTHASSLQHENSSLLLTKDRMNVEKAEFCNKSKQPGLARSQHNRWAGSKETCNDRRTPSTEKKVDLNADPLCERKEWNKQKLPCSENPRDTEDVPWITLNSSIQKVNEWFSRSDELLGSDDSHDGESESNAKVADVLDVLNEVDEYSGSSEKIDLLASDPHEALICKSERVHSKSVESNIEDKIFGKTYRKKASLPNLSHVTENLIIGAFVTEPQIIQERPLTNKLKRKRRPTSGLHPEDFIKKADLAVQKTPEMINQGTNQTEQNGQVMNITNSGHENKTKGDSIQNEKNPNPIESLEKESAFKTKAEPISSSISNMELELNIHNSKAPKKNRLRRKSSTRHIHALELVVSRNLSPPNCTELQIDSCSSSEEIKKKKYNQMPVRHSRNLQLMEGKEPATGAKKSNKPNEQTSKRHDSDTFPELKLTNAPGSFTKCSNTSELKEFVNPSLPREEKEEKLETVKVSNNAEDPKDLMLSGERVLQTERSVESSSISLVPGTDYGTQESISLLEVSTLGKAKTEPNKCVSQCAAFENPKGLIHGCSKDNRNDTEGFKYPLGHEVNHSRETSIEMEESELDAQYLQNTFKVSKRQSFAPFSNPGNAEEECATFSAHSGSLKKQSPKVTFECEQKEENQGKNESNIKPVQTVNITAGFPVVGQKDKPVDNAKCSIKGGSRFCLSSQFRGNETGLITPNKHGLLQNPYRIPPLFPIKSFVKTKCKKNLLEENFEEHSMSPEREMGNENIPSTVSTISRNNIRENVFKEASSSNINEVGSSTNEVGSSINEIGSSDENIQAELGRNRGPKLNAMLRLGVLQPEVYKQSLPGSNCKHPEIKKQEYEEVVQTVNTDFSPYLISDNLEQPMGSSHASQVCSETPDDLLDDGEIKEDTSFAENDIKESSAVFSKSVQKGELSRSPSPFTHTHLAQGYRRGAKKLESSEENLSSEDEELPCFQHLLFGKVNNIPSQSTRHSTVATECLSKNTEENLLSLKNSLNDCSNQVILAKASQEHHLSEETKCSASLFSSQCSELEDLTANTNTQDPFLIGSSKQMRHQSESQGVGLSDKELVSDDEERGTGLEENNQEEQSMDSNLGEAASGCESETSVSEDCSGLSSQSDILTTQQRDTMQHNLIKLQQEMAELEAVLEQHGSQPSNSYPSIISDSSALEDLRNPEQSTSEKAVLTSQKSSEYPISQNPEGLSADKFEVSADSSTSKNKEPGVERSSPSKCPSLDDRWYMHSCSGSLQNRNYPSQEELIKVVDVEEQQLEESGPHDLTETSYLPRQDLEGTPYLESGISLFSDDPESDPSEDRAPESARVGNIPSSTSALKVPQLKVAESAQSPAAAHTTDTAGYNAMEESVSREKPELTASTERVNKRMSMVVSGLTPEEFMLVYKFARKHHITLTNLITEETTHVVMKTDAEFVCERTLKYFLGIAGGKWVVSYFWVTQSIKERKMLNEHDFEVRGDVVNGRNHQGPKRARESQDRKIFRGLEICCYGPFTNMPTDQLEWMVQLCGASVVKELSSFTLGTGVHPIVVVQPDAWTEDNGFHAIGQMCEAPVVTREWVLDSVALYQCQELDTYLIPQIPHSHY
#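 Compounds were incubated for 12 min at room temperature with a complex of 100 nM fluorescein-tagged pBACH1 decapeptide and 250 nM His-tagged BRCT protein. Buffer was phosphate pH 7.3 with EDTA, DTT and Tween 20. Disruption of binding lowers the polarization signal.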
# 15-hLO inh = inhibitors of human 15-lipoxygenase (ALOX15) | P16050 | purified 15hLO-1, xylenol orange hydroperoxide absorbance | Potency, µM (titrated, usually from 57.1 µM), for the others: at the top dose activity change, negative = inhibition, hits mostly inhibitors | 74,000 tested, 1.4% active | AID 887; further: potency means the concentration at half of the fitted maximal effect; on the % scale 0 is the no-effect control and ±100 the full control effect; nearly all actives have a fitted effect of over 55% in size
#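 Hydroperoxide formed from arachidonic acid (50 uM) by purified human 15hLO-1 (40 nM) oxidizes ferrous iron, and the ferric-xylenol orange complex is read at 573 versus 405 nm. Compounds were preincubated 15 min; reaction ran 6 min at room temperature.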
# TsaE inh = inhibitors of E. coli YjeE (TsaE); purified YjeE enzyme, qHTS inhibition assay; Potency, µM; 71,000 tested, 0.05% active; P0AF67
#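 Fluorescence polarization of a BODIPY Texas Red–ADP probe (2 uM) bound to purified YjeE (10 uM) was read after 15 min room-temperature incubation with compounds. Loss of polarization marks inhibitors; ADP serves as titrated control.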
# BRCT PPI red = inhibitors of human BRCA1 BRCT-phosphoprotein interaction (red fluorophore); BRCT-phosphopeptide binding, red fluorescence polarization; P38398; 75,000 tested, 0.03% active; Potency, µM (titrated, usually from 76.9 µM), inactives show at the top dose activity change, negative = inhibition, hits mostly inhibitors; AID 892; further: on the % scale 0 is the no-effect control and ±100 the full control effect
#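 Fluorescence polarization: 100 nM His-tagged BRCA1 BRCT with 100 nM TAMRA-labelled phospho-BACH1 decapeptide, phosphate buffer pH 7.3 with 150 mM NaCl, DTT, 0.01% Tween 20; 12 min RT. Binding inhibition seen as FP decrease.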
# Tau fil binding = tau filament binding. P10636. recombinant tau filaments, thioflavin S fluorescence, 15 h; filaments grown with octadecylsulfate alongside compound. Potency, µM (highest dose often 57.1 µM), for inactives: top-dose activity change, negative = inhibition. 71,000 tested, 2% active. AID 596;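 further: potency means the concentration at half of the fitted maximal effect; on the % scale 0 is the no-effect control and ±100 the full control effect; actives lower thioflavin S fluorescence by blocking filaments or displacing dye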
#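 Tau 2 uM in ThS buffer dispensed; compound added; 60 uM ODS added (finals 1 uM tau, 30 uM ODS); 15 h 37 C; fluor ex450/em510.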
# DNA Pol III inh = DNA polymerase III holoenzyme inhibition. AID 603. Potency, µM (highest dose often 57.1 µM), for inactives: top-dose activity change, negative = inhibition. 71,000 tested, 0.25% active. reconstituted DNA polymerase III holoenzyme replication, biochemical; further: potency means the concentration at half of the fitted maximal effect; on the % scale 0 is the no-effect control and ±100 the full control effect
#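 Reconstituted *E. coli* holoenzyme (0.35 nM Pol III, 1 nM beta, 154 nM SSB, 2 nM primase) was preincubated with compound for 15 min at RT. Synthesis on 1.4 nM ssM13Gori ran 35 min, then was stopped with PicoGreen/EDTA and read as dsDNA fluorescence.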
# Starred values were filed as active, the others as inactive; i = inactive; ? = inconclusive; . = no result given; [ ] = another dose, or the depositor's remark. The call rests on the fitted dose curve; in most records, active means well fitted curve in the direction sought with a large enough effect; inconclusive means small, poorly fitted or top-dose-only effect, or another doubt; inactive means no such curve, though single readings can be large; an effect the other way counts as inactive or inconclusive.
SMILES,BRCT PPI green,15-hLO inh,TsaE inh,BRCT PPI red,Tau fil binding,DNA Pol III inh
c1ccc(CSc2nnc3c(n2)OC(c2ccco2)Nc2ccccc2-3)cc1 (stereo unspecified),-1%,-10%[11.4 µM],i,-2%,4µM*,-2%[11.4 µM]
CC(C)CN(C(=O)c1ccc(=O)n(C)n1)c1nc2ccccc2s1,-1%,-25%,i,1%,25µM*,0%
CCC1=C2CC[C@H]3C(=O)N(CC(=O)OC)C(=O)[C@H]3[C@H]2[C@@]2(C)C(=O)N(Cc3ccccc3)C(=O)N2C1=O,-4%,.,.,1%,.,.
O=C(c1cc(-c2ccc(O)cc2)on1)N1CCc2ccccc2C1,3%,16µM*,i,1%,-9%,-4%
Cc1cc(NC(=O)CSc2nc3c(c(-c4cccnc4)c2C#N)CCC3)no1,0%,-5%[11.4 µM],i,2%,286%[11.4 µM],3.2µM*
O=C(Nc1cccc(Oc2ccc3c(c2)C(=O)NC3=O)c1)c1ccco1,-1%,16µM*,i,2%,25µM*,-16%
Cc1cccn2c(=O)c3cc(C(=O)NCc4ccco4)c(=N)n(CCc4ccccc4)c3nc12,6%,-27%,i,-1%,1.6µM*,-14%
COc1ccc(Cl)c(N2CCN(CCCNC(=O)Nc3ccc(C)cc3)CC2)c1,0%,-12%,i,-1%,16µM*,-8%
COc1cccc2cc3c(=O)n(-c4ccccc4)nc-3oc12,-1%,8%,i,0%,16µM*,-3%
CNc1sc(C(=O)c2cccs2)c(N)c1-c1nc2ccccc2s1,1%,?,i,-2%,5µM*,-7%
CC1N(C)c2cc(NC(=O)c3ccco3)ccc2C1(C)C (stereo unspecified),0%,-15%,?,34%,20µM*,-3%
COC(=O)c1ccc(C(NC(=O)OCc2ccccc2)/C(C)=C/[C@@H](C)C(=O)NCc2nn(-c3ccccc3)nc2C)cc1 (stereo partly specified),8%,-11%,i,0%,9%,-4%
COc1ccc(Oc2ncc3nc(-c4cccc(C#N)c4)c(=O)n(Cc4cccc(OC)c4)c3n2)cc1,-4%,-3%,i,-3%,10µM*,-4%
Cc1ccccc1-c1nc(N2CCNCC2)c2ccccc2n1,-2%,3%,i,0%,-4%,0%
CCOc1ccc(NS(=O)(=O)c2ccc(C)c(C(=O)O)c2)cc1,-1%,-1%,.,1%,.,.
CCOc1ccc(-c2[nH]ncc2Oc2ccccc2OC)c(O)c1,0%,-25%,i,-2%,?,-11%
COCC1C2CC[C@H]3C(OCc4ccc(F)cc4C(F)(F)F)OC[C@]4(C)[C@H]3C2=C(CN4C(=O)OC(C)(C)C)[C@H](C)C1COC (stereo partly specified),1%,.,i,-2%,88%,-22%
COc1ccc(Nc2nc3ccccc3nc2C)cc1,17%,-14%,i,3%,20µM*,-4%
C#CCCCO/N=C1/[C@H]2O[C@@H]2[C@@H](O)[C@H]2[C@H]1CCn1c(=O)n(Cc3cc4c(cc3Cl)OCO4)c(=O)n12,-1%[15.4 µM],-1%[11.4 µM],.,3%[15.4 µM],.,.
C#CC(C)OC(=O)c1nnc2c3ccccc3n(COC)c2n1 (stereo unspecified),-1%[15.4 µM],9%[11.4 µM],.,0%[15.4 µM],.,.
COc1ccc(CCNC(=O)c2ccc3nc(-c4ccco4)c(-c4ccco4)nc3c2)cc1OC,-2%,7.9µM*,i,-1%,3.2µM*,1%
Cc1cc(=O)n2[nH]c(C)c(-c3ccc(Cl)cc3)c2n1,-3%,18%,i,-1%,68%,20µM*
COCCCn1c(=N)c(C(=O)NCc2ccc3c(c2)OCO3)cc2c(=O)n3ccccc3nc21,-1%,-22%,i,1%,10µM*,-21%
O=C(Cc1ccc(Cl)cc1)Nc1ccc(-c2nnc(-c3ccco3)o2)cc1,2%,-9%,i,0%,112%,20µM*
